About 83,000 compounds went through this panel and 20% of them were active in at least one assay; those are over-represented in the sample as a whole.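 Values shown are percent growth following 48 h exposure of cells in 96-well plates to a single concentration of compound; below 10 was considered active.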 Active and inactive are the calls of the source.
How the values were obtained:
Assay in all cases: NCI-60 one-dose screen, 48 h (100 = growth as untreated, 0 = no growth, -100 = all killed)
[1] = tested on: EKVX NSCLC; settings: 10 µM unless noted
[2] = tested on: SN12C renal; settings: 10 µM unless noted
[3] = tested on: UO-31 renal; settings: 10 µM unless noted
[4] = tested on: TK-10 renal; settings: 10 µM unless noted
[5] = tested on: ACHN renal; settings: 10 µM unless noted
[6] = tested on: CAKI-1 renal; settings: 10 µM
[7] = tested on: CCRF-CEM leukemia; settings: 10 µM unless noted
[8] = tested on: MOLT-4 leukemia; settings: 10 µM unless noted
[9] = tested on: SR leukemia; settings: 10 µM unless noted
[10] = tested on: RPMI-8226 leukemia; settings: 10 µM unless noted
[11] = tested on: OVCAR-8 ovarian; settings: 10 µM unless noted
[12] = tested on: OVCAR-5 ovarian; settings: 10 µM unless noted
[13] = tested on: OVCAR-4 ovarian; settings: 10 µM unless noted
[14] = tested on: IGROV1 ovarian; settings: 10 µM unless noted
[15] = tested on: OVCAR-3 ovarian; settings: 10 µM unless noted
[16] = tested on: HS 578T breast; settings: 10 µM unless noted
[17] = tested on: NCI/ADR-RES ovarian; settings: 10 µM unless noted
[18] = tested on: SK-OV-3 ovarian; settings: 10 µM unless noted
[19] = tested on: A498 renal; settings: 10 µM unless noted

Measured: growth

CN(c1ccc(F)cc1)S(=O)(=O)c1ccc(-c2cnc(C3CC3)o2)cc1
active: [15] 6.57% | [17] 9.11%
inactive: [1] 46.9% | [2] 37.3% | [3] 44.5% | [4] 91.9% | [5] 43% | [6] 39% | [7] 16.4% | [8] 25.6% | [9] 20.1% | [10] 14.1% | [11] 38.8% | [12] 49.5% | [13] 70.4% | [14] 27.5% | [16] 37.4%

Cc1ccc(Cc2cnc(NC(=O)/C(C#N)=C/c3ccc(-c4ccc(Cl)cc4)o3)s2)cc1
inactive: [1] 92.7% | [2] 97.4% | [3] 90.1% | [4] 120% | [5] 97.4% | [6] 83.8% | [8] 103% | [9] 85.9% | [10] 94.3% | [11] 97.9% | [12] 100% | [13] 94.6% | [18] 90.9% | [14] 86.8% | [17] 92.8%

C/C(=C(/c1ccc(O)cc1)c1ccc(OCCN2CCCC2)cc1)c1ccc(Cl)cc1
active: [10] -4.71%
inactive: [1] 57.4% | [2] 66% | [3] 53.8% | [4] 84.5% | [6] 41.9% | [19] 56.5% | [7] 43.6% | [11] 64.6% | [12] 60.1% | [13] 65.4% | [14] 55.4% | [16] 48.4% | [17] 64.2%

O=C1Nc2cc(OC(F)(F)F)ccc2Oc2ccc(-c3ccnc(N4CCNCC4)c3)cc21
active: [2] -26.9% | [3] 1.72% | [5] 2.57% | [6] -36.1% | [7] -6.19% | [8] -0.166% | [9] -44% | [10] -50.9% | [14] -1.58% | [17] 5.35%
inactive: [1] 41.2% | [4] 27.8% | [11] 20.9% | [12] 14.7% | [13] 48% | [18] 20.5%

O=C1NC(=O)c2c1c1c3ccccc3ccc1c1[nH]c3ccccc3c21
active: [3] -4.64% | [4] -4.05% | [6] 4.16% | [19] -36.3% | [7] 9.91% | [8] 3.16% | [9] -9.49% | [10] 1.6% | [11] 6.43% | [18] 2.2% | [14] 9.53% | [17] 0.105%
inactive: [1] 11.1% | [2] 17.3% | [12] 49.6% | [13] 25.8% | [16] 12.7%

C=C(C)C(=O)O[C@H]1C[C@@]2(C)OC(=CC2=O)/C(CO)=C\[C@H]2OC(=O)C(=C)[C@H]12
inactive: [13] 17.4% | [18] 81.6% | [16] 17.2% | [17] 11.6%
active: [1] -5.67% | [3] -90.1% | [4] -88.1% | [5] -42.1% | [6] -75.1% | [19] -3.55% | [7] -44% | [8] -28% | [9] -38.5% | [10] -25.6% | [11] 8.5% | [12] -56.5% | [14] -36% | [15] -93.6%

COc1cc(-c2nc(SCc3ccc(C)cc3)[nH]c(=O)c2C#N)ccc1OCc1ccccc1
inactive: [1] 107% | [2] 116% | [3] 91.8% | [4] 101% | [5] 105% | [6] 95.2% | [7] 116% | [8] 129% | [10] 105% | [11] 101% | [12] 105% | [13] 98.1% | [14] 116% | [16] 107% | [17] 103%

COc1ccc(-c2nc3cc(Cl)c(Cl)cc3n2CC(=O)N=Nc2c(O)[nH]c3ccc(Cl)cc23)cc1
inactive: [1] 25.7% | [2] 23.2% | [4] 60.9% | [6] 13.6% | [8] 34.5% | [10] 40.2% | [11] 45.3% | [12] 35.4% | [18] 52.5% | [17] 17.8%
active: [3] 8.66% | [5] -33.8% | [13] 5.4% | [14] 5.72% | [16] 2.89%

COC1=C(c2ccccc2)C(=O)C(OC)=C(c2ccccc2)C1=O
active: [8] -7.74%
inactive: [1] 99% | [2] 102% | [3] 89.8% | [4] 107% | [5] 117% | [19] 89.7% | [7] 10.9% | [9] 79.8% | [10] 93.5% | [11] 100% | [12] 119% | [13] 59.6% | [18] 81.2% | [14] 93.2% | [16] 96.8% | [17] 102%

Nc1c(C(=O)c2ccccc2)sc2nc(-c3cnccn3)cc(-c3cccs3)c12
inactive: [1] 95.6% | [2] 95.2% | [3] 88.4% | [4] 106% | [6] 89.9% | [19] 106% | [7] 100% | [8] 105% | [9] 105% | [10] 108% | [11] 103% | [12] 103% | [13] 106% | [18] 103% | [14] 97.4% | [15] 108% | [16] 98.8% | [17] 107%

Cn1cc(-c2nn3cc(-c4cccnc4)nc3s2)c2cc(F)ccc21
inactive: [1] 80.9% | [2] 85.2% | [3] 70.5% | [4] 129% | [6] 78.1% | [19] 103% | [10] 93.9% | [11] 81.8% | [12] 91.5% | [18] 77.4% | [14] 74.5% | [16] 84.6% | [17] 75.7%

CCOC(=O)c1c(Nc2ccccc2)nn2c(-c3ccc(Br)cc3)ccnc12
inactive: [1] 81.5% | [2] 68.3% | [3] 65.1% | [4] 90.6% | [6] 57.6% | [7] 85.8% | [8] 87.6% | [9] 70.7% | [10] 95.8% | [11] 69.2% | [12] 80.4% | [13] 53.5% | [18] 59.2% | [14] 71% | [16] 62.8% | [17] 59.8%

CC1CCc2c(sc3nc(SCC(=O)N/N=C/c4cccc(O)c4O)n(-c4ccccc4)c(=O)c23)C1 (stereo unspecified)
inactive: [1] 85.6% | [2] 84% | [3] 73.2% | [4] 116% | [5] 71.9% | [6] 76.3% | [7] 91.9% | [8] 85% | [9] 81% | [10] 89.1% | [11] 90.6% | [12] 93.6% | [18] 107% | [14] 92.9% | [16] 95.8% | [17] 89.1%

C#C[C@]1(O)CC[C@H]2[C@@H]3CC=C4c5sc(-c6cccc(F)c6)nc5CC[C@]4(C)[C@H]3CC[C@@]21C
inactive: [1] 83.5% | [2] 89.6% | [3] 82% | [4] 121% | [6] 92.4% | [19] 101% | [8] 53.1% | [9] 76.4% | [11] 96.8% | [12] 83.2% | [13] 110% | [18] 92.7% | [14] 97.2% | [15] 102% | [16] 68.7% | [17] 89.1%

CCc1ccc(NC(=O)N[C@@H](Cc2cc(F)cc(F)c2)C(=O)N[C@@H]2C(=O)N3CCC[C@H]3C(=O)N3CCO[C@H](C)[C@H]3C(=O)N[C@@H](CO)C(=O)N3C[C@H](C)C[C@H]3C(=O)O[C@H]2C)c(F)c1
inactive: [1] 28.4% | [2] 22.5% | [3] 36.4% | [4] 55.9% | [6] 20.3% | [7] 35% | [8] 43.3% | [9] 32% | [10] 17% | [11] 22.9% | [12] 35.9% | [13] 22.9% | [14] 39.5% | [16] 35.8% | [17] 70%

Cc1cc(=O)n2nc(-c3cn(C)c4ccc(Cl)cc34)sc2n1
inactive: [1] 89.5% | [2] 91.6% | [3] 87.1% | [4] 138% | [5] 89.8% | [6] 79% | [7] 88.3% | [8] 86.6% | [9] 93% | [10] 94.5% | [11] 96.8% | [12] 93.8% | [18] 84.3% | [14] 83.7% | [16] 83.9% | [17] 93.2%

CS(=O)(=O)c1ccc2c(c1)c1c(n2S(=O)(=O)c2ccc(Cl)cc2)CCCC1
active: [19] -11.2% | [16] 0.523%
inactive: [1] 48% | [2] 33.1% | [3] 37.8% | [4] 65.7% | [6] 29.3% | [7] 27.3% | [8] 24.4% | [9] 12.3% | [10] 19.1% | [11] 31.9% | [12] 40.2% | [13] 64.7% | [18] 29.7% | [14] 48% | [17] 21%

Cc1cc(F)cc(NS(=O)(=O)c2ccc(-c3cnc(C4CC4)o3)cc2)c1
active: [15] -10.1% | [17] 6.6%
inactive: [1] 34.3% | [2] 44.8% | [3] 43.2% | [4] 53.5% | [6] 39.9% | [7] 20.8% | [8] 26.1% | [9] 27.5% | [11] 35.8% | [12] 43% | [13] 49.6% | [18] 58.2% | [14] 32.4%
